Data published in PubChem BioAssay AID1239 (SRMLSC, 2008).
Among all 190,000 compounds or so, about 3,100 (1.6%) were called active. Cut-off read from the data, not from the text of the source: active = fold change above about 3.3; inconclusive = no clear call, values can overlap the other calls; inactive = below that. The sample as a whole holds a higher share of actives than the screen did.

Test: NF-kB upregulation, human neuronal cells – cell-based, HTS, primary screen (AID 1239)
Conditions: NF-kB reporter expression, at 12.5 µM, stronger effect = higher value

Fold change, inactive:
COC(=O)COc1ccc(C2NC(=O)NC(C)=C2C(=O)NCc2ccccc2)cc1OC (stereo unspecified) 1.01, COc1cccc(NC(=S)N(Cc2ccc(C)cc2)Cc2ccccn2)c1 1.01, CC1Cc2ccccc2N1S(=O)(=O)c1c(N)n(C)c(=O)n(C)c1=O (stereo unspecified) 1.07, O=c1[nH]n2c(-c3ccccc3)nc(O)c2c2ccccc12 1.02, COc1ccc(C)cc1NC(=O)CSc1ccc(Cl)cc1 1.29, CCOC(=O)c1[nH]ncc1CN1CCCC(C(=O)c2ccc(OC)cc2C)C1 (stereo unspecified) 1.04, Cn1cc(Cl)c(C(=O)NNC(=S)Nc2cccc(Cl)c2)n1 1.46, COc1cc2c(cc1OC)CN(C(=O)c1cc(=O)c3ccccc3o1)CC2 0.82, CCOC(=O)/C(C#N)=C/c1ccc(N2CCN(Cc3ccccc3)CC2)cc1 0.98, CN(NC(=O)c1ccccc1F)c1nc(C(F)(F)F)nc2ccccc12 1.67, CC(C)C(=O)OCC(=O)Nc1ccc2c(c1)CCC2 1.06, O=C(OCC#CCSc1nnc(-c2ccncc2)o1)c1sc2ccccc2c1Cl 1.38, COc1ccc(-c2csc(NC(=O)COC(=O)c3ccc(Br)o3)n2)cc1 1.92, Cc1ccc(C(=O)N/C(=C\c2cccs2)C(=O)NCCc2ccccn2)cc1C 1.8, NC(=O)c1ccc(N2CCOCC2)nc1 0.96, CN1CCN(/N=C2/C(=O)Nc3ccc([N+](=O)[O-])cc32)CC1 1.3, c1cnc(Nc2nc(-c3ccc4ccccc4c3)cs2)nc1 2.23, CCCCCC(=O)Nc1ccc(C(=O)N/N=C/c2ccc([N+](=O)[O-])cc2)cc1 1.05, COC(=O)c1c(NC(=O)CCCC(=O)O)sc2c1CCCCC2 0.98, O=C(CSc1ccccc1)Nc1ccc(NC(=O)c2ccco2)cc1 1.45, CC(C)(c1ccccc1)c1ccc(OCCN)cc1 1.16, COc1cccc(CNC(=O)CCC2CCCN(C(=O)c3ccoc3C)C2)c1 (stereo unspecified) 1.11, C/C(=N/OC(=O)c1cccc(C(F)(F)F)c1)c1cnccn1 1.18, CCOc1ncccc1C(=O)OCc1cn2cc(Cl)ccc2n1 1.18, Cc1nnc(SCCCCSc2nnc(C)c(=O)[nH]2)[nH]c1=O 1.03, COc1ccc(O)c(C(=O)c2cnc3c(c2)c(-c2ccc(F)cc2)c(C#N)c(=O)n3C)c1 0.93, COc1ccc(-c2nc3cc([N+](=O)[O-])ccc3o2)cc1OC 1.48, O=C(COc1ccc(Cl)cc1)NCc1nnc(SCC(=O)NCC2CCCO2)o1 (stereo unspecified) 1.01, O=c1[nH]c(CN2CCOCC2)nc2cc(Cl)ccc12 1.04, CC(=O)c1sc(NC(=O)c2cccc3ccccc23)nc1C 0.7, O=C(O)c1ccc2c(c1)C(=O)N(c1ccc(/C=C/C(=O)c3ccccc3)cc1)C2=O 1.2, COC(=O)C1=CN(Cc2ccc(OC)c(OC)c2)C=C(C(=O)OC)C1c1cccs1 0.73, CC1=NCCN1S(=O)(=O)c1cccc([N+](=O)[O-])c1 1.03, CN(C)c1ccc(C=C2C(=O)OC3(CCCC3)OC2=O)cc1 1.03, O=C(/C=C/c1ccc2c(c1)OCO2)NCc1ccc(F)cc1 1.46, CCc1ccc(NC(=O)Cn2nc(C)c([N+](=O)[O-])c2C)cc1 1.28, COC(=O)C(=Nc1ccccc1)/C(C(=O)C(=O)N(C)c1ccccc1)=C(\O)c1ccc(Cl)cc1 0.95, O=C1CCCC2=C1C(c1cccs1)CC(=O)N2c1ccc(F)cc1 (stereo unspecified) 1.01, COc1ccc(/C=N/NC(=O)c2cccc(C(F)(F)F)c2)cc1 0.86, O=C(COc1cccc2ccccc12)Nc1cc(S(=O)(=O)N2CCOCC2)ccc1N1CCOCC1 0.47

Fold change, active:
CCOc1ccc2nc(C(=O)N3CCCC(C)C3)sc2c1 (stereo unspecified) 8.66, COc1ccc(Nc2nc(-c3ccccc3)cs2)cc1 12.5, CC(=O)Nc1ccc(/C=N/NC(=O)c2cccs2)cc1 3.48, COc1ccc(-c2csc(Cc3nc(O)cs3)n2)cc1 3.76, CC(=O)Nc1cccc(-c2csc(Nc3cccc(C)n3)n2)c1 8.2, O=C(Nc1ccc(Oc2ccccc2)cc1)c1ccco1 4.89, Cn1nnc2cc(C(=O)NCCC3=CCCCC3)ccc21 3.75, Cc1nn(-c2ccc([N+](=O)[O-])cc2)c(N)c1-c1ccccc1 6.64, C#CCSc1nnc(-c2sc3ccccc3c2Cl)o1 3.81, COc1ccc(-c2noc(-c3cccc(OC)c3OC)n2)cc1OC 3.86, O=c1oc(/C=C/c2ccccc2)nc2ccccc12 4.63
